Measurements from PMC4336329 (PLoS ONE, 2015).
Hit rate of the full screen: of about 310,000 compounds, about 2,200 (0.71%) showed an effect of 50% or more. The effect is printed as a negative number. The list comes from a sample in which strong results are over-represented; it also holds similar structures and randomly drawn compounds.

target: human ether-à-go-go-related gene (hERG) potassium channel (human, UniProt Q12809); assay: primary screen, population patch clamp on CHO cells stably expressing hERG; higher = less effect of the substance
Sequence (Q12809 whole entry, looked up): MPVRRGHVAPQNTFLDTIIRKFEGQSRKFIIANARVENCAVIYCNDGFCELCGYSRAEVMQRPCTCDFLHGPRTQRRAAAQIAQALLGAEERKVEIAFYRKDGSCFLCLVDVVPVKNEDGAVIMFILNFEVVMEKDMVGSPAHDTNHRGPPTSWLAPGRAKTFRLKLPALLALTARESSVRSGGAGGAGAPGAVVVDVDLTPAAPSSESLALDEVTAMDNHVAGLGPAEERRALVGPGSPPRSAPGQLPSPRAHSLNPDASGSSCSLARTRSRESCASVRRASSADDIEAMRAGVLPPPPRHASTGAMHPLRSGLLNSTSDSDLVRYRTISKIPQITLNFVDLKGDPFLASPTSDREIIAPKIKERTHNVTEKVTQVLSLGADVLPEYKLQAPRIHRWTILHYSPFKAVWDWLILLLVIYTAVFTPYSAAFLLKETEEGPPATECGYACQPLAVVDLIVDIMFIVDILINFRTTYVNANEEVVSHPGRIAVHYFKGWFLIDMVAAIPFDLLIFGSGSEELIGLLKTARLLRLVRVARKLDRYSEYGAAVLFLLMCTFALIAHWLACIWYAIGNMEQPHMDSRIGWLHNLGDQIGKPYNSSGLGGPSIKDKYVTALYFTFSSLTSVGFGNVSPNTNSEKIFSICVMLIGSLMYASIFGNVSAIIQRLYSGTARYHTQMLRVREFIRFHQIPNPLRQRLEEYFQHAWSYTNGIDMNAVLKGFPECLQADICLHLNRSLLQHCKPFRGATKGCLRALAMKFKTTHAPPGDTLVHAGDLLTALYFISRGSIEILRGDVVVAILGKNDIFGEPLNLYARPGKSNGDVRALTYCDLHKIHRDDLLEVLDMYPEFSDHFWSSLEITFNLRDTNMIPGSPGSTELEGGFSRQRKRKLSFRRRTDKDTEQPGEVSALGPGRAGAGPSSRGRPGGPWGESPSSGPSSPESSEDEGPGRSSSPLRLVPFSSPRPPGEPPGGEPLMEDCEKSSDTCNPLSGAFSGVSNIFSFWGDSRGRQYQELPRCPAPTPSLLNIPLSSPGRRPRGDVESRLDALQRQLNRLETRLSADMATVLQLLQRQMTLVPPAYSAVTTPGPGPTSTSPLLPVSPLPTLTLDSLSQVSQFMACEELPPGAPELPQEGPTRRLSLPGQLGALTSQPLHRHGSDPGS

In order of falling “hERG current change (%, negative = inhibition) at 1uM” value:
1. O=C(CSc1nc2[nH]c(=O)cc(O)c2s1)Nc1cccc(Br)c1  18.8%
2. Cl.Nc1ccc(-c2nc3c(ccc4ccccc43)[nH]2)cc1  16.3%
3. COc1ccc(Nc2nnc(C)c3ccccc23)cc1C(N)=O  16.1%
4. Cc1sc(NC(=O)CCl)c(C(=O)c2ccccc2)c1C  15.1%
5. COc1ccc(C2C(C(=O)NCc3ccccc3)=C(C)Nc3ncnn32)cc1OC (stereo not shown)  13.9%
6. Fc1cccc(Cc2noc(CN3CCCCC3CCc3ccccn3)n2)c1 (stereo not shown)  13.2%
7. CC(=O)c1ccc(N2CCN(c3ccccc3O)CC2)c([N+](=O)[O-])c1  12.9%
8. COc1ccc(-n2c(O)c(/C=C3\C=Nc4ccc(Br)cc43)c(=O)[nH]c2=O)cc1  12%
9. CC(c1cccs1)N(Cc1ccco1)C(=S)Nc1ccccc1Cl (stereo not shown)  11.9%
10. CC[C@@H]1CN(C)[C@H]2Cc3c([nH]c4ccccc34)C(=O)C[C@@H]1[C@@H]2C(=O)OC  11.8%
11. Cc1ccc(S(=O)(=O)Nc2nc(C)c(C(=O)N/N=C/c3ccccc3)s2)cc1  11%
12. CC(C)(C)c1ccc(OC(=O)c2ccc(-n3cncn3)nc2)cc1  10.9%
13. CC[C@H]1CN(C)C[C@@]2(C(=O)OC)Cc3c([nH]c4ccccc34)C(=O)C[C@@H]12  10.5%
14. Cc1nc(-c2cnn(-c3ccccc3)c2)c2cc(C)oc2n1  10.3%
15. c1ccc2oc(-c3[nH]ncc3CN3CCSCC3)cc2c1  9.72%
16. Cc1nn(-c2ccccn2)c2c1-c1nc(N3CCOCC3)ncc1CC2  8.1%
17. N#Cc1cccnc1N1CCN(C(=O)c2cccs2)CC1  7.29%
18. Nc1cccc(Oc2ccc([N+](=O)[O-])cc2)c1  7.1%
19. CCOC(=O)c1ccc(NS(=O)(=O)c2ccc3oc(=O)[nH]c3c2)cc1  7.04%
20. COC(=O)C1=C(C)N(C)C(=O)NC1c1c(O)ccc2ccccc12 (stereo not shown)  6.78%
21. COc1ccc(-c2nc(CN3CCN(Cc4ccccc4)CC3)c(C)o2)cc1  4.17%
22. O=C(CN1CCc2ccccc2C1)Nc1ccccc1C(=O)NC1CC1  3.95%
23. CC(=O)Nc1ccc(S(=O)(=O)N2CCN(C34CC5CC(CC(C5)C3)C4)CC2)cc1  3.31%
24. S=c1[nH]nc(-c2cc(-c3ccco3)[nH]n2)n1-c1ccccc1  3.15%
25. O=C(CN1CCN(S(=O)(=O)c2ccccc2)CC1)Nc1ccccc1C(=O)NC1CC1  1.22%
26. O=C(NCCN1CCOCC1)c1cc2cc(Br)ccc2oc1=O  0.63%
27. CCC(NC(=O)Cc1c(C)c2ccc(OC)c(C)c2oc1=O)C(=O)NC(Cc1ccc(Cl)cc1)C(=O)O (stereo not shown)  0.501%
28. CC/C(=N/Nc1ccccc1)c1cnnc(-c2ccccc2)n1  0.406%
29. Cc1ccc2cc(C#N)c(N3CCN(C(=O)c4cccs4)CC3)nc2c1  -1%
30. COc1ccc(S(=O)(=O)N(C)C)cc1NC(=O)CCCSc1ccccc1  -5.8%
31. Cc1ccc2cc(C#N)c(N3CCN(C(=O)c4ccccc4)CC3)nc2c1  -6.89%
32. c1ccc(NC2=NCCCCS2)cc1  -9.85%
33. Cc1ccc2nc(N3CCN(C)CC3)c(C#N)cc2c1  -10%
34. CN1C(C(=O)NCc2ccc(OC(F)(F)F)cc2)CC2Cn3c(nc4cc5ccccc5cc43)C21 (stereo not shown)  -14.7%
35. O=C(NCc1ccc(OC(F)(F)F)cc1)C1CC2Cn3c(nc4ccccc43)C2N1c1ccccc1 (stereo not shown)  -15.8%
36. Cl.O.Oc1ccc2c3c1O[C@H]1c4[nH]c5ccccc5c4C[C@@]4(O)C(C2)N(CC2CC2)CC[C@]314  -16.4%
37. O=C(c1ccccn1)C1CCCN(Cc2cn[nH]c2-c2cc3ccccc3o2)C1 (stereo not shown)  -23.5%
38. CCOc1ccc(-c2nc(CN3CCCCC3CCn3cccn3)c(C)o2)cc1 (stereo not shown)  -24.9%
39. N#Cc1ccccc1S(=O)(=O)N1CCN(CC(=O)Nc2ccccc2C(=O)NC2CC2)CC1  -25.4%
40. Cl.Oc1ccc2c3c1O[C@H]1c4[nH]c5ccccc5c4C[C@@]4(O)[C@@H](C2)N(CC2CC2)CC[C@]314  -29.7%
41. Cc1oc(-c2cccc(F)c2)nc1CN1CCCCC1CCn1cccn1 (stereo not shown)  -40.1%
42. CC(=O)c1ccc(S(=O)(=O)N2CCN(CC(=O)Nc3ccccc3C(=O)NC3CC3)CC2)cc1  -43.4%
43. Cc1ccc2nc(N3CCN(C(=O)c4cccs4)CC3)c(C#N)cc2c1  -51.3%
44. CC[C@H]1CN(C)CCc2c([nH]c3ccccc23)C(=O)C[C@@H]1/C(=C\OC)C(=O)OC  -53.3%
45. Cc1ccc2nc(N3CCN(C(=O)c4ccc(F)cc4)CC3)c(C#N)cc2c1  -56.8%
46. c1ccc(CCC2CCCCN2Cc2cn[nH]c2-c2cc3ccccc3o2)nc1 (stereo not shown)  -67%
47. N#Cc1ccc(S(=O)(=O)N2CCN(CC(=O)Nc3ccccc3C(=O)NC3CC3)CC2)cc1  -67.3%
48. CS(=O)(=O)O.O.Oc1ccc2c3c1O[C@H]1c4oc5ccccc5c4C[C@@]4(O)[C@@H](C2)N(CC2CC2)CC[C@]314  -68.1%
49. CN1C(C(=O)NCc2ccc(OC(F)(F)F)cc2)CC2Cn3c(nc4ccccc43)C21 (stereo not shown)  -74.9%
50. COc1ccc(-c2nc(CN3CCCCC3CCc3ccccn3)c(C)o2)cc1 (stereo not shown)  -79.4%
51. N#Cc1ccc(CN2CCN(CC(=O)Nc3ccccc3C(=O)NC3CC3)CC2)cc1  -87.4%
52. Cc1oc(-c2cccc(F)c2)nc1CN1CCCCC1CCc1ccccn1 (stereo not shown)  -89.5%
